# ChEMBL document CHEMBL1961873, “Compounds: GSK PKIS; Assays: Nanosyn kinase panel” (2012)
# Columns and labels:
# [1] = biological target: Sphingosine kinase 1 (Homo sapiens) (UniProt Q9NYA1); conditions: at 1 µM;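 note: mean SPHK1 inhibition value reported from the GSK PKIS kinase panel screen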
# [2] = biological target: T1, Sphingosine kinase 2 (Homo sapiens) (UniProt Q9NRA0); conditions: at 0.1 µM
# T1 sequence (whole entry): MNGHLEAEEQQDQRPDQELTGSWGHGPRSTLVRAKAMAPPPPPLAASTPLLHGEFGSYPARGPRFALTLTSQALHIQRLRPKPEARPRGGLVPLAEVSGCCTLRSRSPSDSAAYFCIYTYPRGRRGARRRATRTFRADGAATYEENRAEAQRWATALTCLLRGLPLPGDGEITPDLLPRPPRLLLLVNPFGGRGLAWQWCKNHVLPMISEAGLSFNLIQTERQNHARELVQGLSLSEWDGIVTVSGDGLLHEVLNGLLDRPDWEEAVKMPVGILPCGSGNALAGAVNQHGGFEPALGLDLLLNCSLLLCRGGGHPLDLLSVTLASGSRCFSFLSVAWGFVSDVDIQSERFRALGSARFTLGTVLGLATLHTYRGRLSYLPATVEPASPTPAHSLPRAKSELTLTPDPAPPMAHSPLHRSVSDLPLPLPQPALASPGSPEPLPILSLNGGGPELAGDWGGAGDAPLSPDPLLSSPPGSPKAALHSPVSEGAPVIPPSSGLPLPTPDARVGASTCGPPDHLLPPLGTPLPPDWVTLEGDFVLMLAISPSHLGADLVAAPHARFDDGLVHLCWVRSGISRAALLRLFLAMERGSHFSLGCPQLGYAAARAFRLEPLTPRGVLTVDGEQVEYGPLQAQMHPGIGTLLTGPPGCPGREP
# [3] = biological target: T1, Sphingosine kinase 2 (Homo sapiens); conditions: at 1 µM
# [4] = biological target: Casein kinase II subunit alpha (Homo sapiens) (UniProt P68400); conditions: at 0.1 µM
# Sequence of Casein kinase II subunit alpha (Homo sapiens) (P68400 whole entry, looked up): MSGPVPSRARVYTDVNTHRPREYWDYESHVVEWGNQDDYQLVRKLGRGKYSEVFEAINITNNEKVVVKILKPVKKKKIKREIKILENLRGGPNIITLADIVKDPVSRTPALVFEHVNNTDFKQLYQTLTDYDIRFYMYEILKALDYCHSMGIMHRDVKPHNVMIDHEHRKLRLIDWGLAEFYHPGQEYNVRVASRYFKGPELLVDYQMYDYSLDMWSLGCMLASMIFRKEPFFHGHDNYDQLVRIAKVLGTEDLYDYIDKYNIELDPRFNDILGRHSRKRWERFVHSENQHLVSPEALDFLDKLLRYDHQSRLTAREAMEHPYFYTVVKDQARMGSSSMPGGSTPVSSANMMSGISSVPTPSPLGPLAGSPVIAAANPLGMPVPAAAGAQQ
# [5] = biological target: Casein kinase II subunit alpha (Homo sapiens) (UniProt P68400); conditions: at 1 µM
# [6] = biological target: T2, Inhibitor of nuclear factor kappa-B kinase subunit alpha (Homo sapiens) (UniProt O15111); conditions: at 0.1 µM
# T2 sequence (whole entry): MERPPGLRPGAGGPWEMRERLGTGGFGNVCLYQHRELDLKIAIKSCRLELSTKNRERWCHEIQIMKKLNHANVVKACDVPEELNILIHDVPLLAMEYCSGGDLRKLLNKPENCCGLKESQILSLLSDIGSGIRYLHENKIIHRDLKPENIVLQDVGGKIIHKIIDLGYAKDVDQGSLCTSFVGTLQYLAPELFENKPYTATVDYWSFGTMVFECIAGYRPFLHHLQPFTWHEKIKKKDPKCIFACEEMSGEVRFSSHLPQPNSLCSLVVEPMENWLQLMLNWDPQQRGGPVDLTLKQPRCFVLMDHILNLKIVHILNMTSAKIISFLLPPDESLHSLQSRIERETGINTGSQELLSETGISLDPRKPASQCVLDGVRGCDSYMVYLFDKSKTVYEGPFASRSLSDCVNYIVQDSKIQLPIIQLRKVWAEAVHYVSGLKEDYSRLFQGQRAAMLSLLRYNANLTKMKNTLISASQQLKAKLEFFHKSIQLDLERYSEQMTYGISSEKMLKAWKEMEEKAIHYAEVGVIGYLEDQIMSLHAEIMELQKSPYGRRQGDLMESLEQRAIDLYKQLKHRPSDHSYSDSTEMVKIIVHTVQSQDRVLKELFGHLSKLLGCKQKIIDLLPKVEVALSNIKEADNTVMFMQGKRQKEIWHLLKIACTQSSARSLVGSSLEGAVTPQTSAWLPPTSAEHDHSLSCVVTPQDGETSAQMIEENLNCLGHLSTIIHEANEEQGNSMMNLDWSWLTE
# [7] = biological target: T2, Inhibitor of nuclear factor kappa-B kinase subunit alpha (Homo sapiens); conditions: at 1 µM
# [8] = biological target: T3, Inhibitor of nuclear factor kappa-B kinase subunit beta (Homo sapiens) (UniProt O14920); conditions: at 0.1 µM
# T3 sequence (whole entry): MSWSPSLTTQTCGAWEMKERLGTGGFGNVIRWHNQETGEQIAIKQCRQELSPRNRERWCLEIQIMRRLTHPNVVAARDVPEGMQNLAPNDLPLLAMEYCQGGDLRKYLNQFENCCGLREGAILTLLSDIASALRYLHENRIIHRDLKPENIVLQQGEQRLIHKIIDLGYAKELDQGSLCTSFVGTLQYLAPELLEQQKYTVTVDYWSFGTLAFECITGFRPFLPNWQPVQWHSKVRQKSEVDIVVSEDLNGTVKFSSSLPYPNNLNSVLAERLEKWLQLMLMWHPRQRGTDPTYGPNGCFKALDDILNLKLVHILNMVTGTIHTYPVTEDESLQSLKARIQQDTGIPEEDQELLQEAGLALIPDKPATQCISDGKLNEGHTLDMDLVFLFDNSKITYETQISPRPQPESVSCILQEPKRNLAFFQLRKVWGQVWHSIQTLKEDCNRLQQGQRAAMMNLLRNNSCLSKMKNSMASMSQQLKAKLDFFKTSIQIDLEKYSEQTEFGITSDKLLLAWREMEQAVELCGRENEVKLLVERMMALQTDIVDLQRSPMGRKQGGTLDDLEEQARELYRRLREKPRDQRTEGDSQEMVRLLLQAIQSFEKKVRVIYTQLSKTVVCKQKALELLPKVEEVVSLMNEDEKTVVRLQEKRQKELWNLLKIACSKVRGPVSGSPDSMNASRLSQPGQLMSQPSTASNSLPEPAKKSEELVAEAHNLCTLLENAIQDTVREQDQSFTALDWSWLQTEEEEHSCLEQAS
# [9] = biological target: T3, Inhibitor of nuclear factor kappa-B kinase subunit beta (Homo sapiens); conditions: at 1 µM
# [10] = biological target: T4, Inhibitor of nuclear factor kappa-B kinase subunit epsilon (Homo sapiens) (UniProt Q14164); conditions: at 0.1 µM
# T4 sequence (whole entry): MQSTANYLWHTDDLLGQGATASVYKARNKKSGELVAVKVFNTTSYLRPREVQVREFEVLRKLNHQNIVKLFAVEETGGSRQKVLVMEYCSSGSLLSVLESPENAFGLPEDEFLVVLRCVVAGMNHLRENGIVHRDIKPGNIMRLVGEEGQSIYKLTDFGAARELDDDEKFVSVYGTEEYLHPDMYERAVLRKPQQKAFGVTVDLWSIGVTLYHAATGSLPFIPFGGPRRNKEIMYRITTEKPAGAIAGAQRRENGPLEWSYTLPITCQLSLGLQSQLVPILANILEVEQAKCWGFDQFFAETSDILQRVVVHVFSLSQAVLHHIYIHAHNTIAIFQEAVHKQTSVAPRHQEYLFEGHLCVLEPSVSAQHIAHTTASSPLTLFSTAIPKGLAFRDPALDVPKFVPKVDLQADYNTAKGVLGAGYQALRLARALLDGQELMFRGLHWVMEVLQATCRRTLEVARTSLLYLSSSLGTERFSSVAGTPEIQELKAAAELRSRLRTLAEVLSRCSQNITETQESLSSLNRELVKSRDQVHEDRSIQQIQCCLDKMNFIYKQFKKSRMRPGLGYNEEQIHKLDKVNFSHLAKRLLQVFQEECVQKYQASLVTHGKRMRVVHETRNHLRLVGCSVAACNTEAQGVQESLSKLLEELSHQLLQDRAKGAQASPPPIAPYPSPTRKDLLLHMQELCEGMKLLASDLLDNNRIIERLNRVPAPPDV
# [11] = biological target: T4, Inhibitor of nuclear factor kappa-B kinase subunit epsilon (Homo sapiens); conditions: at 1 µM
# [12] = biological target: T5, Serine/threonine-protein kinase Nek1 (Homo sapiens) (UniProt Q96PY6); conditions: at 0.1 µM
# T5 sequence (whole entry): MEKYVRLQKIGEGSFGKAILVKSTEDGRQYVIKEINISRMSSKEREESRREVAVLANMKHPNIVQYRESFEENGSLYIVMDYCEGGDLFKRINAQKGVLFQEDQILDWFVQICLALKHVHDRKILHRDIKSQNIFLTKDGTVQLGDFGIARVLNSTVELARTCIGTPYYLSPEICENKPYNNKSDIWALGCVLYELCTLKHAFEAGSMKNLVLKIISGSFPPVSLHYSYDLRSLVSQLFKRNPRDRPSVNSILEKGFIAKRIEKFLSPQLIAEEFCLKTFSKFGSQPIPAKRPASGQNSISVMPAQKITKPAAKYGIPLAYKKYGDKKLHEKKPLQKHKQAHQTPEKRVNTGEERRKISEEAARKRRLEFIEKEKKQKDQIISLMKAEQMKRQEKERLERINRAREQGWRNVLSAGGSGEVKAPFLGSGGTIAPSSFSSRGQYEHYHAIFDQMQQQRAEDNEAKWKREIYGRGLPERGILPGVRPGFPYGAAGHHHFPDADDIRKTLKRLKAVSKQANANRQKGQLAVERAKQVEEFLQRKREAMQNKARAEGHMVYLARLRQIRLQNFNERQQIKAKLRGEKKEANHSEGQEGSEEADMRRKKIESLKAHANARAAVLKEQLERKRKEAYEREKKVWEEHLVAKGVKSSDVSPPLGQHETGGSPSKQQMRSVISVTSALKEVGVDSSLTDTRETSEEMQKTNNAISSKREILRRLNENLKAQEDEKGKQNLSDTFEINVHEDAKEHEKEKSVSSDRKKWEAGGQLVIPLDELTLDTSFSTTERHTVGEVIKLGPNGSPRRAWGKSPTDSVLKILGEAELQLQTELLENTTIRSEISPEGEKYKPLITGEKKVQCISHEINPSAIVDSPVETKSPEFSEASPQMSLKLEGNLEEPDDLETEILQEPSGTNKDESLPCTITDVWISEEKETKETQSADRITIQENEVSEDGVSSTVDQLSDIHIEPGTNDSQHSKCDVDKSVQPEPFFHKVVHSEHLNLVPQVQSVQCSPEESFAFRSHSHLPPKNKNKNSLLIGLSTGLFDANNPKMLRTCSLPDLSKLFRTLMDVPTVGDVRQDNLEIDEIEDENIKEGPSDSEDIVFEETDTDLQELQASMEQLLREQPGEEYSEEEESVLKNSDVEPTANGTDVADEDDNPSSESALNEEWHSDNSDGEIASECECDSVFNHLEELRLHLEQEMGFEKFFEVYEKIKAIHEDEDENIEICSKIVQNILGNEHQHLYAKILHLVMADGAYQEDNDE
# [13] = biological target: T5, Serine/threonine-protein kinase Nek1 (Homo sapiens); conditions: at 1 µM
# [14] = biological target: T6, Serine/threonine-protein kinase Nek2 (Homo sapiens) (UniProt P51955); conditions: at 0.1 µM
# T6 sequence (whole entry): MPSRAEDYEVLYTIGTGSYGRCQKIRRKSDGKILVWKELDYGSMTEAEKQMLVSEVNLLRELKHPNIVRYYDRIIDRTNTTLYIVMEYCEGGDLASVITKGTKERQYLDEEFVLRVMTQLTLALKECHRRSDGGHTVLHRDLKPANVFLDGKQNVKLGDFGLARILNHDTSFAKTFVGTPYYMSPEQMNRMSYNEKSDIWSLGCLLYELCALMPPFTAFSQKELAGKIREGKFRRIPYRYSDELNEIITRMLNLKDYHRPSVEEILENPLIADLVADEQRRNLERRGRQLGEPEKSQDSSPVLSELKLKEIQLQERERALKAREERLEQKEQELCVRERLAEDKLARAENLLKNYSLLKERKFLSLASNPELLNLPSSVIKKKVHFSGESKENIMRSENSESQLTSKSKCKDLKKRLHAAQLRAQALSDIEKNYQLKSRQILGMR
# [15] = biological target: T6, Serine/threonine-protein kinase Nek2 (Homo sapiens); conditions: at 1 µM
# [16] = biological target: Serine/threonine-protein kinase Nek6 (Homo sapiens) (UniProt Q9HC98); conditions: at 0.1 µM
# Sequence of Serine/threonine-protein kinase Nek6 (Homo sapiens) (Q9HC98 whole entry): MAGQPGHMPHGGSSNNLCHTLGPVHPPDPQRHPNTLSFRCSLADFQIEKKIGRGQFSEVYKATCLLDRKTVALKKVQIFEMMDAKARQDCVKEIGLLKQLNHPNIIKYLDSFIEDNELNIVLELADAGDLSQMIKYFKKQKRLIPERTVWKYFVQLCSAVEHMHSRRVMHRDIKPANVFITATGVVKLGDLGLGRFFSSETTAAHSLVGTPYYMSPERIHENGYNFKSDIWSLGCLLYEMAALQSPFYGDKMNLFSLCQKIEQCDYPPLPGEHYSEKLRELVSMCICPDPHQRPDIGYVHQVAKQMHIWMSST
# [17] = biological target: Serine/threonine-protein kinase Nek6 (Homo sapiens) (UniProt Q9HC98); conditions: at 1 µM
# [18] = biological target: Serine/threonine-protein kinase Nek7 (Homo sapiens) (UniProt Q8TDX7); conditions: at 0.1 µM
# Sequence of Serine/threonine-protein kinase Nek7 (Homo sapiens) (Q8TDX7 whole entry, looked up): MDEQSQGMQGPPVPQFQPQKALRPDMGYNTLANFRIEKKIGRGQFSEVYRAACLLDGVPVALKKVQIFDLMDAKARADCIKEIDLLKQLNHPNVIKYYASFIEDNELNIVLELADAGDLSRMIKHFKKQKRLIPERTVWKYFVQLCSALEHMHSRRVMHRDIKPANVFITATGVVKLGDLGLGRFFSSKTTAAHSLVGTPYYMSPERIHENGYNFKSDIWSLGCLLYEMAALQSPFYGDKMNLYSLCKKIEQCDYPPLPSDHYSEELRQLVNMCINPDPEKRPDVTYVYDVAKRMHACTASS
# [19] = biological target: Serine/threonine-protein kinase Nek7 (Homo sapiens) (UniProt Q8TDX7); conditions: at 1 µM
# [20] = biological target: T7, Serine/threonine-protein kinase Nek9 (Homo sapiens) (UniProt Q8TD19); conditions: at 0.1 µM;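 note: reported value is the mean percent inhibition of NEK9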
# T7 sequence (whole entry): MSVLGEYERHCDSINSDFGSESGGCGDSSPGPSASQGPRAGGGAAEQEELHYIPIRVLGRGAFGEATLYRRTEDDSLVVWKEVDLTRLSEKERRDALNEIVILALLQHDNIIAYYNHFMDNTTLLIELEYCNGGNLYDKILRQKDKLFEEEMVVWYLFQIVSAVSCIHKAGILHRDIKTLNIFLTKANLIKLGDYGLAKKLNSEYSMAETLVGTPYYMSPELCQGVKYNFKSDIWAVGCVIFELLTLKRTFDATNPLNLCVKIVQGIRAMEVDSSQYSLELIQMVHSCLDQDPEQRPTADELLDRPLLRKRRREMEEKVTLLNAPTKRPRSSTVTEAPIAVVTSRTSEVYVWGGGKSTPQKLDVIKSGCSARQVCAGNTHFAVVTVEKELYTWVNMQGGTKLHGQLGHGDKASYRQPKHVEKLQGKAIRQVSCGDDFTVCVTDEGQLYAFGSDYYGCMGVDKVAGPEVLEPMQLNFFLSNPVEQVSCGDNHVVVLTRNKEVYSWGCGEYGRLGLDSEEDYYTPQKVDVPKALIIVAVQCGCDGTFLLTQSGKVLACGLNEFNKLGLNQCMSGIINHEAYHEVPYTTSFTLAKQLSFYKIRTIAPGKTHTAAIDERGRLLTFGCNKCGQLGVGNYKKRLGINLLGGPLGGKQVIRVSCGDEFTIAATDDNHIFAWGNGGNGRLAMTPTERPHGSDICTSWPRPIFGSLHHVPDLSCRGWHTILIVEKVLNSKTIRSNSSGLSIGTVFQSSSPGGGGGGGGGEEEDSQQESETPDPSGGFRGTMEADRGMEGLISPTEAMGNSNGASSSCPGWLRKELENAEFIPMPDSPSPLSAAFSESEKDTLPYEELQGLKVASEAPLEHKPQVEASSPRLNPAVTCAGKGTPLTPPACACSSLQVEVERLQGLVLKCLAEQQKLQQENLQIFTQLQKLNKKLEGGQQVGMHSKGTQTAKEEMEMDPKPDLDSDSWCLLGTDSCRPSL
# Sequence of Sphingosine kinase 1 (Homo sapiens) (Q9NYA1 whole entry): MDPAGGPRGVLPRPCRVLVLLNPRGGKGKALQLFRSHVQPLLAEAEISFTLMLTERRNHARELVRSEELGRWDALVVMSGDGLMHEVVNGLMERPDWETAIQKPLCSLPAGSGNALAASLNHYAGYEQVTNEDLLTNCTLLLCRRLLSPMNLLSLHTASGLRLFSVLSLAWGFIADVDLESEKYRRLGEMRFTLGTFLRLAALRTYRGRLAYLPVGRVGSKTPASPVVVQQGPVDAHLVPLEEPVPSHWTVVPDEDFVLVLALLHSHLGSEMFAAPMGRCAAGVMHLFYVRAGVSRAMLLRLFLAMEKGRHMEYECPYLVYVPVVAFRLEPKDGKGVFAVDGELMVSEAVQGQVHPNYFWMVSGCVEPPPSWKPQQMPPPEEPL
SMILES,inhibition [1] [%],inhibition [2] [%],inhibition [3] [%],inhibition [4] [%],inhibition [5] [%],inhibition [6] [%],inhibition [7] [%],inhibition [8] [%],inhibition [9] [%],inhibition [10] [%],inhibition [11] [%],inhibition [12] [%],inhibition [13] [%],inhibition [14] [%],inhibition [15] [%],inhibition [16] [%],inhibition [17] [%],inhibition [18] [%],inhibition [19] [%],inhibition [20] [%]
COC(=O)c1ccc2c(c1)C(=Cc1cc(Br)c(O)c(Br)c1)C(=O)N2,-3.43,-0.52,-0.45,14.7,47,5.93,3,6.94,8.75,7.2,13.9,2.53,2.21,4.16,2.86,0.58,2.21,4.31,8.9,6.38
C[C@@H](Oc1cc(-n2cnc3ccc(OC[C@@H](O)CO)cc32)sc1C(N)=O)c1ccccc1Cl,0.3,0,0.27,1.09,10.2,-0.83,-3.48,-3.56,-1.92,-2.16,-0.86,13.6,55,3.01,19.7,-1.54,-3.82,0.63,0.36,62.4
